In all, about 110,000 compounds were measured (“z-score”: median about -0.1, highest 2% from about 2 on). Only a selection was taken, and the highest values are over-represented in it overall. Active and inactive are the calls of the source.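 Rule for the calls: active = z-score in the third read window above 3 or below -3; inactive = the rest.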
Molecular target: Metabotropic glutamate receptor 8 (Rattus norvegicus) (UniProt P70579)
Assay: rat mGluR8 modulators via GIRK flux, primary screen, cell-based, thallium flux, HTS (AID 488969)
Details: HEK293 rat mGluR8, GIRK (G protein-gated inwardly rectifying potassium channel) thallium flux, FluoZin2; at 10 µM; stronger effect = higher value; submaximal glutamate (EC20) added with thallium

Sequence of Metabotropic glutamate receptor 8 (Rattus norvegicus) (P70579 whole entry, looked up): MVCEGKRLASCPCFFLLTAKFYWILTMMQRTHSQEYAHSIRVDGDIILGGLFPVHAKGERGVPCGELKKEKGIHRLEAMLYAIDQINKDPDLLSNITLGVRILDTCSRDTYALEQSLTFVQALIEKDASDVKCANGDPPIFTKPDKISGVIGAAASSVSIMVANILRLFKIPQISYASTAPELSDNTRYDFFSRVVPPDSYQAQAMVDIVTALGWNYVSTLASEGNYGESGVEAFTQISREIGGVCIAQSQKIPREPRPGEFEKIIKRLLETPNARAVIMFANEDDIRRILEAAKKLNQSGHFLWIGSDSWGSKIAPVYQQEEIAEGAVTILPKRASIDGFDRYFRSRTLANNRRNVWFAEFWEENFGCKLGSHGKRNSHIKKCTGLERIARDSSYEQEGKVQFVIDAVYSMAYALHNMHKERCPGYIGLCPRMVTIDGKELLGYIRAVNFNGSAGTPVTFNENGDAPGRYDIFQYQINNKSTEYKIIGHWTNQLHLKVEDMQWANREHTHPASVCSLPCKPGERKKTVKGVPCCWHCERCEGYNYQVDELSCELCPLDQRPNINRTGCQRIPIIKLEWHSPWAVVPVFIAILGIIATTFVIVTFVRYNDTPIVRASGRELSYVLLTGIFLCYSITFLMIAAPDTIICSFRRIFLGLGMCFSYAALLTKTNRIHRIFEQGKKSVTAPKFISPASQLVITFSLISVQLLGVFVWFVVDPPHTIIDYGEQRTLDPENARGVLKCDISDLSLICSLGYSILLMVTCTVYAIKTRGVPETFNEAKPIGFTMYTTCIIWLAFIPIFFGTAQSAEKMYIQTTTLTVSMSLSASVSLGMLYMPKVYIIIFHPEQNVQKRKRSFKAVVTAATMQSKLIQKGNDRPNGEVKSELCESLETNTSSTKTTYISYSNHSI

| Compound | z-score |
| --- | --- |
| COc1ccc(N=C2SC(C(N)=O)CC(=O)N2CCc2ccc(OC)c(OC)c2)cc1 (stereo not given) | -0.154 |
| O=C(NNC(=O)c1sc2ccccc2c1Cl)Nc1ccc(Cl)cc1 | -0.0174 |
| CCn1c(SCc2nc(-c3ccccc3)no2)nc2ccccc21 | 3.16 (active) |
| COc1ccccc1-c1noc(CCC(=O)Nc2cccc(C)c2)n1 | -0.323 |
| O=C(Nc1ccc(N2CCN(C(=O)c3ccco3)CC2)c(Cl)c1)c1c(F)c(F)c(F)c(F)c1F | -0.334 |
| Cc1ccc(F)c(NC(=O)C2CCCCC2C(=O)O)c1 (stereo not given) | 1.59 |
| CCn1nc([N+](=O)[O-])c(C(C#N)c2nc3cc(C(F)(F)F)ccc3s2)c(Cl)c1=O (stereo not given) | 2.97 |
| O=P(OC1CCCCC1)(OC1CCCCC1)C(O)c1ccccc1 (stereo not given) | -0.904 |
| COC(=O)c1ccc(CSc2nnc(NC(=O)C3CC(=O)N(c4ccc5c(c4)OCCO5)C3)s2)cc1 (stereo not given) | 0.162 |
| COC(=O)CC(NC(=O)c1ccc(C)cc1)c1ccccc1 (stereo not given) | -0.129 |
| Clc1ccc(-n2ncc3c(NCc4ccc5c(c4)OCO5)ncnc32)cc1 | -0.426 |
| COc1cccc(C2C(C(C)=O)=C(O)C(=O)N2CCc2c[nH]c3ccccc23)c1 (stereo not given) | -0.32 |
| COc1cc(C(=S)N2CCCC2)cc(OC)c1O | 0.304 |
| CCc1ccc(S(=O)(=O)c2n[nH]n3c2nc(=O)c2ccccc23)cc1 | 0.475 |
| Cn1c(SCC(=O)c2ccc(F)cc2)nnc1-c1ccccc1N | -0.0125 |
| Cc1ccc(CNC(=O)c2cc3c(C)nc4ccccc4c3o2)cc1 | 0.19 |
| CCOC(=O)Cc1csc(NC(=O)CSc2nc3sc(C(=O)O)c(C)c3c(=O)[nH]2)n1 | 0.0555 |
| Cc1ccc(CNC(=O)Cc2csc(Nc3nc(=S)[nH]c4ccccc34)n2)cc1 | 10.7 (active) |
| COC(=O)c1ccccc1NC(=O)C1CCC(=O)N1S(=O)(=O)c1ccc(C)cc1 (stereo not given) | 0.251 |
| Cc1ccc(S(=O)(=O)/N=C(/NC(=S)Nc2ccccc2)c2ccccc2)cc1 | 0.34 |
| O=S(=O)(NCc1ccccc1)c1ccc(Cl)c(S(=O)(=O)NCc2ccccc2)c1 | 0.165 |
| CC1CCCC(C)N1c1nnc(NC(=O)c2cc(-c3ccc(Br)cc3)on2)s1 (stereo not given) | 2.04 |
| CCOC(=O)c1c(NC(=O)CCN2C(=O)c3ccccc3C2=O)sc(C(=O)OC(C)C)c1C | -0.193 |
| COc1ccc2c(c1)NC(=O)CC(c1ccccc1)=N2 | -0.0551 |

| Compound | z-score |
| --- | --- |
| CN(C)c1ccnc(NCc2ccccc2)c1C#N | -0.278 |
| Cc1cc(C(F)F)n2nc(C(=O)Nc3ccc(S(=O)(=O)N4CCCC4)cc3)nc2n1 | -0.187 |
| CC(=O)c1sc(NC(=O)c2cc(-c3ccccc3)nn2-c2ccccc2)nc1C | 3 (active) |
| O=C(CCSCc1ccc(Cl)cc1)NCCc1ccccc1 | -0.0466 |
| CCc1ccc(C(C)NC(=O)c2cc(C)oc2C)cc1 (stereo not given) | -0.386 |
| Cc1ccc(NC2=C(CC(=O)O)C(c3ccccc3)N(c3ccc(C)cc3)C2=O)cc1 (stereo not given) | -0.426 |
| CCCOc1ccc(N2C(=O)CC(SC(=NC)Nc3ccc(F)cc3)C2=O)cc1 (stereo not given) | -0.0553 |
| CCOc1ccc(OCCOCCNCCOC)cc1 | 0.0989 |
| CCN(CC)C(=O)CSc1ncnc2sc(-c3ccccc3)cc12 | 7.95 (active) |
| Cc1ccc2c(Cn3cc(C(F)(F)F)cc(Cl)c3=O)cc(=O)oc2c1 | -0.249 |
| Cc1ccccc1NC(=O)/C(C#N)=C\c1cccnc1 | -0.183 |
| Cc1nc(C)c(C(=O)Nc2ccccc2-c2ccccc2)o1 | -0.0653 |
| O=c1[nH]cnc2cc(Cl)ccc12 | -0.0535 |
| Cc1[nH]n(-c2ccccc2)c(=O)c1N=Nc1nccs1 | 14.8 (active) |
| CN(C)c1cccc(N=C2C=C(N3CCOCC3)CC(C)(C)C2)c1 | 2.3 |
| O=C(COc1cccc(Cl)c1)NNC(=S)Nc1ccccc1 | 0.593 |
| Cc1ccccc1Nc1nnc(C)c(=O)n1N | 0.0745 |
| CS(=O)(=O)C1=NSC2=NC(=O)/C(=C\c3cccn3-c3ccc(Cl)cc3)C(=N)N21 | -0.377 |
| Cc1ccc(C)c(NC(=O)c2cc(-c3ccccc3)nn2-c2ccccc2)c1 | 2.08 |
| CCOC(=O)C1=C(CNCc2ccccc2Cl)NC(=O)NC1c1ccc2c(c1)OCO2 (stereo not given) | 0.278 |
| c1csc(Cn2c(-c3cccs3)nc3ccccc32)c1 | -1.65 |
| CN(C(=O)c1ccc2c(c1)C(=O)N(CCC1=CCCCC1)C2=O)C1CCCCC1 | 0.422 |
| N#Cc1c(N2CCN(C(=O)c3ccco3)CC2)nc(-c2ccccc2)c2c1CCCC2 | -0.665 |
| CCCCC1CC(CSC(=N)N)OC1=O (stereo not given) | 0.732 |

| Compound | z-score |
| --- | --- |
| COc1ccc(S(=O)(=O)Nc2cc(Sc3ncn[nH]3)c(O)c3ccccc23)cc1 | 0.366 |
| O=C(Cn1nnc(-c2ccccc2NC(=O)c2ccccc2)n1)Nc1ccc2c(c1)OCCO2 | 0.418 |
| O=C1c2oc3ccccc3c(=O)c2C(c2cccc(O)c2)N1c1ccccn1 (stereo not given) | -0.576 |
| Cc1ccc(-c2c(C)n([O-])c3c([n+]2=O)CCC3)cc1 | -0.263 |
| CCN(C(=O)C1CCN(S(=O)(=O)c2cccc3nonc23)CC1)c1ccccc1 | -0.39 |
| Cc1ccc2c(c1)c(=O)c(Br)c(C)n2Cc1ccccc1 | -0.0481 |
| CCc1cc2c(N[C@@H](Cc3c[nH]c4ccccc34)C(=O)O)ncnc2s1 | -0.16 |
| CC1CCN(c2ccc(/C=N/n3nnnc3N)cc2[N+](=O)[O-])CC1 | 3.58 (active) |
| O=C(NNC(=S)Nc1ccccc1)c1cccc(Br)c1 | 3.98 (active) |
| NNc1nc2c(F)cc(F)cc2s1 | -0.193 |
| CCS(=O)(=O)NC(C)C(c1cccs1)N1CCN(c2ccc(F)cc2)CC1 (stereo not given) | 0.062 |
| O=C(Nc1cccc(F)c1)c1ccccc1-c1ccccc1 | -0.369 |
| COc1cc(CNc2nc3ccccc3n2C)cc(OC)c1OC | -0.245 |
| CCOC(=O)c1c(C)[nH]c(C(=O)COC(=O)CNC(=O)c2ccc(Cl)cc2Cl)c1C | -0.202 |
| CC(C)Cn1cc(C(=O)NC2CCN(Cc3ccccc3)CC2)c2c3ccccc3n(C)c2c1=O | -0.13 |
| CCOc1ccc(NC(=O)Cn2nnc(-c3ccccc3NC(=O)c3cccs3)n2)cc1 | -0.124 |
| CCOC(=O)c1cnn2c(C)cc(-c3ccccc3)nc12 | 2.74 |
| CCOc1ccc(OCC)c(-c2c(=O)n(OCc3ccccc3Br)c3ccccc3[n+]2[O-])c1 | 1.8 |
| COc1ccc(CC(=O)n2c(CC#N)nc3ccccc32)cc1OC | 0.0175 |
| CC(C)(C)c1ccc(CN2C3=NCCCN3c3ccccc32)cc1 | 4.19 (active) |
| O=C1CC(c2ccncc2)c2cc3c(cc2N1)OCCO3 (stereo not given) | 7.59 (active) |
| COCC(=O)NC1CCN(C(=O)Nc2ccc(Br)cc2)CC1 | -0.036 |
| O=C(COc1ccccc1)NC(=S)Nc1ccc2c(c1)Cc1ccccc1-2 | 6.86 (active) |
| O=c1c2ccccc2nc(-c2cccc(Cl)c2)n1O | 1.74 |

| Compound | z-score |
| --- | --- |
| Cc1ccc(-n2nnnc2SCC(=O)c2ccc3c(c2)NC(=O)CO3)c(C)c1 | -0.0959 |
| Cc1ccc(S(=O)(=O)c2nc(C(C)(C)C)oc2N2CCOCC2)cc1 | -0.0758 |
| CCc1cc(C(=O)NNC(=S)Nc2cc(C)ccc2C)cs1 | 6.35 (active) |
| CCC(C)N=C1SCC(C)(/C=N/O)S1 (stereo not given) | -0.0708 |
| O=C(c1ccccc1)c1ccc(OCCCN2CCCCC2)cc1 | 1.54 |
| Cc1ccc(S(=O)(=O)Nc2cc(C(=O)NCCN3CCCC3)ccc2N2CCCCC2)cc1 | 1.81 |
| S=C(Nc1ccc(Cl)cc1Cl)N1CCOCC1 | -0.325 |
| CCCCNS(=O)(=O)c1ccc2c(c1)oc(=O)n2CC(=O)OCC | 0.0209 |
| CN(C)CCCNc1oc(-c2cccc(Cl)c2)nc1C#N | -0.825 |
| O=C(NC(=S)N(CCc1ccccc1)CCc1ccccc1)c1ccco1 | -1.87 |
| Cc1cc(C(=O)CSc2n[nH]c(N)n2)c(C)n1-c1cc(F)ccc1F | 6.6 (active) |
| COc1ccc(/C=C(/C(=O)c2ccc(Cl)cc2Cl)n2cncn2)cc1 | 0.0171 |
| O=C(N=Nc1c(O)n(Cc2ccccc2)c2ccccc12)c1ccc(O)cc1 | -0.143 |
| C1=C(CCNc2nnnn2-c2ccccc2)CCCC1 | -0.26 |
| Nc1nc(CSC(=S)N2CCOCC2)nc(Nc2ccccc2)n1 | 2.25 |
| COC(=O)c1cc2ccc(OC)c(OC)c2c(=O)s1 | 0.0942 |
| COc1ccc(CCNC(=S)Nc2ccc(C)cc2C)cc1 | -0.0431 |
| Cc1sc(NC(=S)NC(=O)C(C)(C)C)c(C(N)=O)c1C | -0.0974 |
| CC(=O)c1c(C)nn(C(C)CC(=O)O)c1C (stereo not given) | -0.0267 |
| COc1ccc(CCN2C(=O)C(Oc3ccccc3)C2c2ccc3c(c2)OCO3)cc1 (stereo not given) | -0.146 |
| CCOC(=O)C(CC)n1cnc2c(nnn2-c2ccc(C)cc2)c1=O (stereo not given) | -0.636 |
| O=C(CSc1nc(-c2ccc(F)cc2)cs1)N1CCc2ccccc21 | -0.119 |
| Cc1cccnc1NC(=O)C1CCCN(S(=O)(=O)c2ccc3c(c2)oc(=O)n3C)C1 (stereo not given) | 0.166 |
| CCCCC1CC1C(=O)Nc1ncc2c(n1)CC(C)(C)CC2=O (stereo not given) | -0.185 |

| Compound | z-score |
| --- | --- |
| CCOc1ccccc1NC(=S)NC(=O)CCCOc1ccc(Cl)cc1Cl | -0.0571 |
| COc1ccc(N(CC(=O)NCc2ccc3c(c2)OCO3)S(=O)(=O)c2c(C)nn(C)c2C)cc1 | -0.575 |
| COc1ccc(Nc2nc(N)nc(COc3ccc(OC)cc3)n2)cc1 | -0.113 |
| COc1ccc(Cc2nnc(SCc3c(C)noc3C)n2C2CCCCC2)cc1OC | 0.045 |
| O=C(NC(=S)Nc1cccc(Cl)c1N1CCCCC1)c1cccs1 | 2.55 |
| Cc1ccc(SC(C)C(=O)Nc2ccc(S(=O)(=O)N3CCOCC3)cc2)cc1 (stereo not given) | 6.05 (active) |
| CCc1nnc(NC(=O)C2CCCN2S(=O)(=O)c2ccc(F)cc2)s1 (stereo not given) | 0.145 |
| CC(C)n1cc(NC(=O)c2cc(-c3ccccc3)on2)cn1 | 16.8 (active) |
| O=C(NC1CCCc2ccccc21)c1cccc(S(=O)(=O)N2CCN(c3ccccc3)CC2)c1 (stereo not given) | 2.28 |
| COc1ccc(C)cc1S(=O)(=O)Nc1ccccc1C | -0.428 |
| CC(C)Cn1c(=O)c(C2=NS(=O)(=O)c3ccccc3N2)c(O)c2ccccc21 | 5.83 (active) |
| COc1ccc(CC(=O)Nc2cccc(-c3csc(C)n3)c2)cc1 | 1.88 |
| O=C(Nc1cccc(Cl)c1)Nc1nnc(-c2ccncc2)s1 | -0.194 |
| Fc1cc(Br)ccc1NC(=S)NCCc1ccccc1 | 7.09 (active) |
| O=C(NC(=S)N1CCc2ccccc21)c1ccccc1 | 7.58 (active) |
| Cc1ccc(SCCCn2cncn2)cc1 | -0.0811 |
| O=C(COc1ccccc1O)Nc1ccc(Cl)cc1 | -0.0165 |
| C=CCn1cc(/C=N/NC(=O)COc2cccc3cccnc23)c2ccccc21 | -0.515 |
| Cc1cc(C)nc(Sc2ccc(/C=C(\C#N)C(=O)Nc3ccccc3)o2)n1 | -0.125 |
| CCOC(=O)c1c(NC(=O)CSc2nncs2)sc(C)c1-c1ccccc1 | -0.117 |
| Oc1[nH]c2ccccc2c1N=NC(=S)NCC1CCCO1 (stereo not given) | 3.01 (active) |
| O=C(O)Cn1ccnc1 | -0.327 |
| N#CCSc1nc(Nc2ccc3c(c2)OCO3)c2ccccc2n1 | -0.556 |
| O=C(NC(=S)NCc1ccc(-c2nc3ccccc3s2)cc1)c1ccco1 | 2.52 |

From PubChem BioAssay AID488969 (Vanderbilt High Throughput Screening Facility, 2010)
